Screens from PubChem BioAssay.
The list is not random: actives were taken first. Their share in the collection is about 4.1%.
pCIP destab: p/CIP-EGFP fusion destabilizers, primary screen, fluorescence, F442A cells. Q05BA5. 16 h. decrease of EGFP signal, % at 10 µM. 290,000 compounds, 0.01% hits;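 active = EGFP signal decrease of at least 30% at 10 µM or well 3 SD below plate mean, unless failing retest; inactive = the rest, including hits failing retest or dose response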
MPTP block: mitochondrial permeability transition pore inhibitors, primary screen, biochemical, isolated mouse mitochondria, absorbance. 360,000 compounds, 1.4% hits. Ca2+ swelling absorbance, 30 min. inhibition, % at 10 µM;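 active = inhibition of 50% or more, scaled per plate between neutral and stimulator controls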
MIN6 prolif: inducers of MIN6 beta-cell proliferation, primary screen, ATP luminescence, uHTS; 330,000 compounds, 0.29% hits; AID 2380, 2010; proliferation, % at 10 µM; MIN6 cells proliferation, ATPlite luminescence, 48 h; cells starved in 0.2% serum; 100% = growth in 10% serum;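 active = compounds whose signal lies at least 3.5 SD above the mean of all wells on their plate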
FAS-TE inh: FAS thioesterase domain inhibitors, primary screen, biochemical, fluorescence intensity, uHTS | recombinant FAS-TE, OMFH fluorogenic substrate, fluorescence endpoint | 360,000 compounds, 0.67% hits | AID 602261, 2012 | inhibition, % at 15 µM;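 active = compounds whose normalised, plate-corrected inhibition of enzyme fluorescence in the single-dose primary screen is 50% or more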
GRIN3A LBD mod: binders of NR3A ligand-binding domain, primary screen, biophysical, differential scanning fluorimetry, uHTS | NR3A LBD differential scanning fluorimetry, Tm shift; 0% = protein alone, 100% = glycine-bound protein | Tm shift relative to glycine control, % at 25 µM | 340,000 compounds, 2.5% hits;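 active = melting temperature shift of at least 10% of the positive control shift, at one fixed dose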
Rh123 counter: fluorescence retest of MPTP screen hits in isolated mitochondria, single concentration; inhibition, % at 10 µM; shares compounds with MPTP block; 5,000 compounds, 78% hits; membrane potential, Rhodamine 123 fluorescence; in the data active = inhibition above about 22%
MPTP swell DR: mitochondrial permeability transition pore inhibitors, dose response, biochemical, absorbance, uHTS hits. shares compounds with MPTP block. isolated mitochondria swelling. IC50, µM. 780 compounds, 58% hits. AID 651561, 2012; in the data active = IC50 below about 20 µM
MPTP counter DR: fluorescent counter-screen in isolated mitochondria, dose response, counter-screen for MPTP inhibitor project, biochemical, fluorescence, uHTS hits; shares compounds with MPTP block; isolated mitochondria counterscreen, fluorescence read-out; IC50, µM; 780 compounds, 49% hits; in the data active = IC50 below about 80 µM
Hits are given with their value; i = inactive; nt = not tested or not shown; ! = repeats disagree.

SMILES	pCIP destab	MPTP block	MIN6 prolif	FAS-TE inh	GRIN3A LBD mod	Rh123 counter	others
Cn1c(SCc2cccc([N+](=O)[O-])c2)nc2c(c1=O)SCC2	i	58	i	i	i	49
Cc1ccc(S(=O)(=O)N2C[C@H]3C(=O)C[C@@H](c4ccc(Cl)cc4)N(S(=O)(=O)c4ccc(C)cc4)[C@H]3C[C@H]2c2ccc(Cl)cc2)cc1	nt	i	nt	i	nt	nt
COc1ccc(C)cc1NC(=S)NNC(=O)c1c(Br)cnn1C	i	i	i	i	i	nt
CCc1ccc([C@H]2[C@@H]3C(=O)C[C@@H]4C(=O)N(CC)C(=O)[C@@H]4[C@@H]3CN2S(=O)(=O)c2ccc(C)cc2)cc1	nt	i	nt	i	nt	nt
Cc1ccc(Cl)cc1-c1cc(C(=O)Nc2ccc(F)cc2)[nH]n1	nt	64	nt	i	nt	96
CCCCNC(=O)C1(C)CCN1Cc1ccc(C#N)cc1 (stereo not given)	nt	i	nt	i	nt	nt
O=C(NCc1ccc(Cl)cc1)c1n[nH]c([N+](=O)[O-])c1Cl	i	76.0	i	i	i	90.7
O=[N+]([O-])c1ccc(O)c(CSc2nnnn2-c2ccccc2)c1	i	78	i	i	i	93
CCc1cc2c(=O)c(-c3cnn(-c4ccccc4)c3)c(C)oc2cc1OCC(=O)Nc1ccc(F)c(F)c1	i	80	i	i	i	i	MPTP swell DR=i;MPTP counter DR=i
Oc1ccc(CCNc2ncnc3ccc(Cl)cc23)cc1	i	95	i	i	i	97
CCN(CC)CCOc1ccc(/C(=C(/Cl)c2ccccc2)c2ccccc2)cc1	i	98	i	i	i	i	MPTP swell DR=19;MPTP counter DR=43
CCCCc1c(C)c2ccc(OCC(C)=O)cc2oc1=O	i	i	i	i	i	nt
NNc1ccc2c(C(F)(F)F)cc(C(F)(F)F)nc2n1	i	i	i	i	i	nt
COC(=O)c1c(N)[nH]c(C(=O)c2ccccc2)c1-c1ccc(Br)cc1	nt	i	nt	i	nt	nt
CCOC(=O)C1(CCOc2ccccc2)CCN(Cc2cccs2)CC1	i	51.9	i	i	i	i	MPTP swell DR=17;MPTP counter DR=47.9
CCOC(=O)c1c(-c2ccccc2)csc1NC(=O)c1ccc(S(=O)(=O)N2CC(C)OC(C)C2)cc1 (stereo not given)	i	i	i	i	i	nt
O=C(NCC1CCCCC1)c1csc([C@@H]2O[C@H](CO)[C@H](O)[C@H](O)[C@H]2O)n1	nt	i	nt	i	nt	nt
CCNc1nc(NC(C)C)nc(-c2ccncc2)n1	nt	i	nt	i	nt	nt
Cc1cc(C)c2sc(N(CCCN(C)C)C(=O)c3ccc(S(=O)(=O)N(C)Cc4ccccc4)cc3)nc2c1	nt	82	i	i	i	i	MPTP swell DR=8.8;MPTP counter DR=45
CN1CCN(CCCN2c3ccccc3Sc3ccc(C(F)(F)F)cc32)CC1	i	90.8!	i	i	i	i	MPTP swell DR=4.21;MPTP counter DR=i
COc1ccccc1-n1c(SC(C)C(=O)NCC2CCCO2)nc2cc(Cl)ccc2c1=O (stereo not given)	nt	i	i	i	i	nt
Oc1cccc(C(O)CNCc2ccc(OCc3ccc(Cl)cc3Cl)cc2)c1 (stereo not given)	i	83	i	i	i	i	MPTP swell DR=6.7;MPTP counter DR=43
COc1ccc(C)c2sc(N(CCCN(C)C)C(=O)c3ccc(S(=O)(=O)N4CCc5ccccc5C4)cc3)nc12	nt	95.8	nt	i	i	i
O=[N+]([O-])c1cccc(/C=N\N=C2c3ccccc3-c3ccccc32)c1O	i	104	i	i	14	i
CCC(C)NC(=O)c1ccc(CN2CCc3ccccc3C2)cc1 (stereo not given)	i	i	i	i	i	nt
SMILES	pCIP destab	MPTP block	MIN6 prolif	FAS-TE inh	GRIN3A LBD mod	Rh123 counter	others
Cc1sc2ncnc(NCC(O)c3ccc([N+](=O)[O-])cc3)c2c1C (stereo not given)	i	92	i	i	i	91
O=c1cc(-c2ccccc2)nc2c(-c3ccccc3)c(C(F)(F)F)[nH]n12	i	63.6	i	i	i	47.3
CCOc1ccc(CN(C)C(=O)c2cccc(S(=O)(=O)Nc3ccccc3OC)c2)cc1OC	nt	i	nt	i	nt	nt
CN(C)CCCN(C(=O)c1ccc(S(=O)(=O)N2CCc3ccccc3C2)cc1)c1nc2c(F)cc(F)cc2s1	nt	90.9	i	i	nt	i
CN(CC(=O)Nc1ccccc1C(F)(F)F)C(=O)c1ccc(N2C(=O)CCC2=O)cc1	nt	i	i	i	i	nt
O=C(/C=C/c1ccccc1)NC(NC(=S)Nc1ccc(Cl)cc1Cl)C(Cl)(Cl)Cl (stereo not given)	i	102	i	i	20	63
OC(CNCc1ccccc1)c1ccccc1 (stereo not given)	i	i	i	i	i	nt
CN1CCN(CC(=O)c2ccccc2F)CC1	i	i	i	i	i	nt
CN[C@H]1C[C@H]2c3[nH]c4ccccc4c3CCN2C(=O)[C@H]1[C@H](C)O	nt	i	nt	i	nt	nt
NC(Cc1ccc(F)cc1)c1csc(Nc2cc(Oc3ccccc3)ncn2)n1 (stereo not given)	nt	i	nt	i	nt	nt
COc1ccc(C(C(=O)c2ccccc2)c2ccccc2)cc1 (stereo not given)	nt	i	nt	nt	nt	nt
O=C(N/N=C/c1c[nH]c2ccccc12)c1cc(-c2cccc3ccccc23)n[nH]1	i	i	i	i	i	nt
COc1ccc(S(=O)(=O)N2CCC3CC2c2cc(-c4ccc5c(c4)OCO5)ccc23)cc1 (stereo not given)	nt	i	nt	i	nt	nt
CCCNC(=O)C1(C)CCCN(Cc2cc(-c3ccccc3)nn2C)C1 (stereo not given)	nt	i	nt	i	nt	nt
COc1cccc(CC(=O)Nc2nc(-c3cccnc3)cs2)c1	i	i	i	i	i	nt
Cc1ccc(NC(=O)Nc2nnc(CSCCOc3ccc(Cl)cc3)s2)cc1	i	60	i	i	i	i	MPTP swell DR=i;MPTP counter DR=<2.5
O=C(NC(=S)NN1CCCCC1c1cccnc1)c1ccc(Cl)cc1Cl (stereo not given)	i	52	i	i	i	65
CCCNC(=O)C1(C)CCCN(CCOc2ccccc2)C1 (stereo not given)	nt	i	nt	i	nt	nt
N#CC(C#N)=C(Nc1ccc(F)cc1)SCc1cccc(F)c1	i	95	i	i	i	85
O=[N+]([O-])c1ccc(O)c(C2=NNC(c3ccccc3F)C2)c1 (stereo not given)	i	89	i	i	i	85
Cc1ccc(F)cc1NCC(=O)Nc1ccc(Br)cc1	i	71.1	i	i	i	72.2
Cc1cc(C(=O)COC(=O)c2cccnc2Cl)c(C)n1C	nt	i	i	i	i	nt
CCOC(=O)[C@]12CCC=C1N(Cc1ccco1)C(=O)[C@H](CC(=O)N1CCN(C(=O)c3ccco3)CC1)C2	nt	i	nt	i	nt	nt
Cc1nc2c(OCc3ccc(Cl)cc3Cl)cccn2c1N(C)Cc1cccs1	nt	71.5	nt	i	nt	87.2
CCCN(CC(=O)Nc1cccc(Br)c1)CC(=O)Nc1ccc(F)c(F)c1F	i	74	i	i	22	75
